Laboratory results published in PubChem BioAssay AID1159580 (chemical genetic matrix, 2015).
Where “and” joins values, the source holds several entries; their conditions need not be identical. Equal entries are not always repeated. About 2,000 (36%) of roughly 5,500 compounds were called active. Not shown: some 18% with an inconclusive outcome. No stated cut-off is given here; in the data, active means normalized growth mostly below about 0.91 (no sharp cut-off); inconclusive means no clear call, values can overlap the other calls; inactive means mostly above about 0.92. The list shows a part of the results.

Experiment: chemical genetic growth profiling, strain panel (AID 1159580);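 further: tested at 20 µM; growth read once vehicle control cultures reached saturation at 30 °C; 1 = growth at the plate median or of vehicle wells; lower values mean less growth of the strain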
Conditions: growth OD
[1] = S. cerevisiae deletion strains, locus YAR019C, strain CDC15, hits give low values
[2] = S. cerevisiae deletion strains, locus YBL105C, strain PKC1, hits give low values
[3] = S. cerevisiae deletion strains, locus YBR135W, strain CKS1, hits give low values
[4] = S. cerevisiae deletion strains, locus YBR136W, strain MEC1, hits give low values
[5] = S. cerevisiae deletion strains, locus YBR160W, strain CDC28, hits give low values
[6] = S. cerevisiae deletion strains, locus YDL017W, strain CDC7, hits give low values
[7] = S. cerevisiae deletion strains, locus YDL028C, strain MPS1, hits give low values
[8] = S. cerevisiae deletion strains, locus YDL101C, strain DUN1, hits give low values
[9] = S. cerevisiae deletion strains, locus YDL108W, strain KIN28, hits give low values
[10] = S. cerevisiae deletion strains, locus YDL214C, strain PRR2, hits give low values
[11] = S. cerevisiae deletion strains, locus YDR052C, strain DBF4, hits give low values
[12] = S. cerevisiae deletion strains, locus YDR054C, strain cdc34, hits give low values
[13] = S. cerevisiae deletion strains, locus YDR226W, strain ADK1, hits give low values
[14] = S. cerevisiae deletion strains, locus YDR477W, strain SNF1, hits give low values
[15] = S. cerevisiae deletion strains, locus YER123W, strain YCK3, hits give low values
[16] = S. cerevisiae deletion strains, locus YER133W, strain GLC7, hits give low values
[17] = S. cerevisiae deletion strains, locus YFL009W, strain cdc4, hits give low values
[18] = S. cerevisiae deletion strains, locus YFL029C, strain CAK1, hits give low values
[19] = S. cerevisiae deletion strains, locus YFR003C, strain YPI1, hits give low values
[20] = S. cerevisiae deletion strains, locus YFR019W, strain FAB1, hits give low values
[21] = S. cerevisiae deletion strains, locus YFR028C, strain CDC14, hits give low values
[22] = S. cerevisiae deletion strains, locus YGR040W, strain KSS1, hits give low values
[23] = S. cerevisiae deletion strains, locus YGR052W, strain FMP48, hits give low values
[24] = S. cerevisiae deletion strains, locus YGR092W, strain DBF2, hits give low values
[25] = S. cerevisiae deletion strains, locus YHR030C, strain SLT2, hits give low values
[26] = S. cerevisiae deletion strains, locus YHR079C, strain IRE1, hits give low values
[27] = S. cerevisiae deletion strains, locus YHR082C, strain KSP1, hits give low values
[28] = S. cerevisiae deletion strains, locus YHR205W, strain SCH9, hits give low values
[29] = S. cerevisiae deletion strains, locus YIL147C, strain SLN1, hits give low values
[30] = S. cerevisiae deletion strains, locus YJL095W, strain BCK1, hits give low values
[31] = S. cerevisiae deletion strains, locus YJL157C, strain FAR1, hits give low values
[32] = S. cerevisiae deletion strains, locus YJR016C, strain ILV3, hits give low values
[33] = S. cerevisiae deletion strains, locus YJR066W, strain TOR1 (second series), hits give low values
[34] = S. cerevisiae deletion strains, locus YJR066W, strain TOR1, hits give low values
[35] = S. cerevisiae deletion strains, locus YKL048C, strain ELM1, hits give low values
[36] = S. cerevisiae deletion strains, locus YKL067W, strain YNK1, hits give low values
[37] = S. cerevisiae deletion strains, locus YKL101W, strain HSL1, hits give low values
[38] = S. cerevisiae deletion strains, locus YKL193C, strain SDS22, hits give low values
[39] = S. cerevisiae deletion strains, locus YKL203C, strain TOR2, hits give low values
[40] = S. cerevisiae deletion strains, locus YLR113W, strain HOG1, hits give low values
[41] = S. cerevisiae deletion strains, locus YLR133W, strain CKI1, hits give low values
[42] = S. cerevisiae deletion strains, locus YLR403W, strain SFP1, hits give low values
[43] = S. cerevisiae deletion strains, locus YML070W, strain DAK1, hits give low values
[44] = S. cerevisiae deletion strains, locus YMR001C, strain CDC5, hits give low values
[45] = S. cerevisiae deletion strains, locus YMR205C, strain PFK2 (second series), hits give low values
[46] = S. cerevisiae deletion strains, locus YMR277W, strain FCP1, hits give low values
[47] = S. cerevisiae deletion strains, locus YNL006W, strain LST8, hits give low values
[48] = S. cerevisiae deletion strains, locus YNL020C, strain ARK1, hits give low values
[49] = S. cerevisiae deletion strains, locus YNL161W, strain CBK1, hits give low values
[50] = S. cerevisiae deletion strains, locus YNL183C, strain NPR1, hits give low values
[51] = S. cerevisiae deletion strains, locus YNL207W, strain RIO2, hits give low values
[52] = S. cerevisiae deletion strains, locus YNL222W, strain SSU72, hits give low values
[53] = S. cerevisiae deletion strains, locus YNL307C, strain MCK1 (second series), hits give low values
[54] = S. cerevisiae deletion strains, locus YOL078W, strain AVO1, hits give low values
[55] = S. cerevisiae deletion strains, locus YOL136C, strain PFK27, hits give low values
[56] = S. cerevisiae deletion strains, locus YOR061W, strain CKA2, hits give low values
[57] = S. cerevisiae deletion strains, locus YOR119C, strain RIO1, hits give low values
[58] = S. cerevisiae deletion strains, locus YOR231W, strain MKK1, hits give low values
[59] = S. cerevisiae deletion strains, locus YOR329C, strain SCD5, hits give low values
[60] = S. cerevisiae deletion strains, locus YPL031C, strain PHO85, hits give low values
[61] = S. cerevisiae deletion strains, locus YPL153C, strain RAD53, hits give low values
[62] = S. cerevisiae deletion strains, locus YPL204W, strain HRR25, hits give low values
[63] = S. cerevisiae deletion strains, locus YPL209C, strain IPL1, hits give low values
[64] = S. cerevisiae deletion strains, locus YPL256C, strain CLN2, hits give low values
[65] = S. cerevisiae deletion strains, locus YPR025C, strain CCL1, hits give low values
[66] = S. cerevisiae deletion strains, locus YPR106W, strain ISR1, hits give low values
[67] = S. cerevisiae deletion strains, locus YPR111W, strain DBF20, hits give low values
[68] = S. cerevisiae deletion strains, strain NNK1, hits give low values
[69] = S. cerevisiae deletion strains, strain TSCII, hits give low values

Measured: normalized growth

CCOc1ccc(/C=C(\C)[N+](=O)[O-])cc1OC
inactive: [1] 0.976 | [2] 0.975 | [3] 0.97 | [4] 0.973 | [5] 0.971 | [6] 0.97 | [7] 0.973 | [9] 0.979 | S. cerevisiae deletion strains, locus YDL132W, strain cdc53, hits give low values 0.991 | [11] 0.984 | [12] 0.978 | [13] 0.97 | [17] 0.98 | [18] 0.97 | [19] 0.978 | [21] 0.974 | [29] 0.973 | S. cerevisiae deletion strains, locus YJL128C, strain PBS2, hits give low values 0.964 | [32] 0.985 | [38] 0.973 | [44] 0.967 | [46] 0.973 | [47] 0.976 | [49] 0.961 | [51] 0.977 | [52] 0.976 | [54] 0.98 | [59] 0.965 | [63] 0.968 | [65] 0.969 | [66] 0.972 | [67] 0.978 | [68] 0.975 | [69] 0.977
active: S. cerevisiae deletion strains, locus YAL013W, strain DEP1, hits give low values 0.525 | S. cerevisiae deletion strains, locus YBR229C, strain ROT2, hits give low values 0.25 | [8] 0.426 | S. cerevisiae deletion strains, locus YDL134C, strain PPH21, hits give low values 0.106 | [10] 0.471 | [14] 0.516 | S. cerevisiae deletion strains, locus YEL061C, strain CIN8, hits give low values 0.22 | [15] 0.232 | [16] 0.482 | [20] 0.284 | [22] 0.478 | [23] 0.382 | S. cerevisiae deletion strains, locus YGR078C, strain PAC10, hits give low values 0.437 | [24] 0.226 | [25] 0.0845 and 0.197 | [26] 0.313 | [27] 0.429 | S. cerevisiae deletion strains, locus YHR087W, strain rtc3, hits give low values 0.401 | [28] 0.57 | [30] 0.269 | [31] 0.46 | S. cerevisiae deletion strains, locus YJL187C, strain SWE1, hits give low values 0.434 | S. cerevisiae deletion strains, locus YJR043C, strain POL32, hits give low values 0.602 | [33] 0.126 | [34] 0.257 | S. cerevisiae deletion strains, locus YJR075W, strain HOC1, hits give low values 0.178 | [35] 0.534 | [36] 0.458 | [37] 0.393 | [39] 0.489 | S. cerevisiae deletion strains, locus YLR039C, strain RIC1, hits give low values 0.285 | S. cerevisiae deletion strains, locus YLR058C, strain SHM2 (second series), hits give low values 0.651 | S. cerevisiae deletion strains, locus YLR085C, strain ARP6, hits give low values 0.163 | [40] 0.203 | [41] 0.547 | S. cerevisiae deletion strains, locus YLR262C, strain YPT6, hits give low values 0.283 | [42] 0.497 | [43] 0.295 | S. cerevisiae deletion strains, locus YML094W, strain GIM5, hits give low values 0.145 | [45] 0.554 | S. cerevisiae deletion strains, locus YMR219W, strain ESC1, hits give low values 0.285 | S. cerevisiae deletion strains, locus YMR263W, strain SAP30, hits give low values 0.463 | [48] 0.528 | S. cerevisiae deletion strains, locus YNL153C, strain GIM3, hits give low values 0.171 | [50] 0.359 | S. cerevisiae deletion strains, locus YNL298W, strain CLA4 (second series), hits give low values 0.204 | [53] 0.364 | S. cerevisiae deletion strains, locus YNL322C, strain KRE1, hits give low values 0.873 | S. cerevisiae deletion strains, locus YNR030W, strain Alg12, hits give low values 0.0808 | S. cerevisiae deletion strains, locus YOL006C, strain TOP1, hits give low values 0.0719 | [55] 0.374 | [56] 0.571 | [57] 0.444 | [58] 0.289 | [60] 0.409 | S. cerevisiae deletion strains, locus YPL055C, strain LGE1, hits give low values 0.86 | [61] 0.318 | [62] 0.431 | S. cerevisiae deletion strains, locus YPL241C, strain CIN2, hits give low values 0.0938 | [64] 0.266 | S. cerevisiae deletion strains, locus YPR135W, strain CTF4, hits give low values 0.233 | S. cerevisiae strains, strain wild type, hits give low values 0.0825

CSc1ccc(/C=C(\C)[N+](=O)[O-])cc1
active: [1] 0.0932 | [2] 0.0831 | [3] 0.0817 | [4] 0.0817 | [5] 0.0827 | [6] 0.0813 | [7] 0.0841 | [8] 0.1 | [9] 0.0841 | [10] 0.0925 | [11] 0.103 | [12] 0.0952 | [13] 0.09 | [14] 0.104 | [15] 0.0983 | [16] 0.0958 | [17] 0.0931 | [18] 0.0921 | [19] 0.0893 | [20] 0.092 | [21] 0.0831 | [22] 0.103 | [23] 0.138 | [24] 0.105 | [25] 0.132 | [26] 0.122 | [27] 0.141 | [28] 0.00725 | [29] 0.0876 | [30] 0.142 | [31] 0.084 | [32] 0.0861 | [33] 0.0953 | [34] 0.158 | [35] 0.106 | [36] 0.0912 | [37] 0.103 | [38] 0.0867 | [39] 0.115 | [40] 0.176 | [41] 0.0883 | [42] -0.00294 | [43] 0.0932 | [44] 0.0857 | [45] 0.0912 | [46] 0.0923 | [47] 0.088 | [48] 0.0937 | [49] 0.0836 | [50] 0.129 | [51] 0.0937 | [52] 0.0888 | [53] 0.103 | [54] 0.0847 | [55] 0.0905 | [56] 0.0875 | [57] 0.109 | [58] 0.137 | [59] 0.0819 | [60] 0.11 | [61] 0.112 | [62] 0.0976 | [63] 0.0829 | [64] 0.156 | [65] 0.0822 | [66] 0.0856 | [67] 0.188 | [68] 0.0909 | [69] 0.0882
